# Experimental data taken from the supplement of paper PMC8728848.
# Many of the other results were omitted from the sample, so the strongest signals are more common in it than they were.
# B1: his-Lectin-24A (Drosophila melanogaster) (protein)
# chain: MFRLSVLVLNLLLVSHEFSAGTAKIEIQPLPALCNGYCFPTLKPVMEYVAIHQDKWNTCTEILANEARKDQIQLNIQLDALKADVSNIKASQLSKDEKLDRMEREQFAMHESLETINRYLTVKLDRTKLQLEAIKNTMDYMKAQMDGYFSAINGVQCLQPGFEKIGDRYFYIEEDVELNWLDAQAKCRRMGGHLASIKTKQEFDAIVEKLDDSKSYFLGVNENTKTGDFVSAASGKSCLYHEWGPGEPHHNNDQERCVSILRKLMHVGNCTYEKRFICQYGI
# Assays:
# Experiment in all cases: glycan array binding signal (z-score within array); higher = stronger binding
# Settings in all cases: glycan notation: IUPAC condensed, linker removed
# [1] = biological target: Fuc(a1-2)Gal(b1-3)[Fuc(a1-4)]GlcNAc
# Method in brief: (§1)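 Arrays were curated from the Consortium for Functional Glycomics database, 3228 in total, and kept only where the protein sequence was available. Binding is expressed as a within-array Z-score. This score was averaged across arrays of the same protein sequence at different concentrations or buffers and across linkers, and negative values can be read as non-binding.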
# [2] = biological target: Fuc(a1-2)Gal(b1-4)GlcNAc(b1-2)[Fuc(a1-2)Gal(b1-4)GlcNAc(b1-4)]Man(a1-3)[Fuc(a1-2)Gal(b1-4)GlcNAc(b1-2)Man(a1-6)]Man(b1-4)GlcNAc(b1-4)GlcNAc
# Method in brief: as §1
# [3] = biological target: Fuc(a1-2)Gal(b1-4)GlcNAc(b1-3)GalNAc
# Method in brief: as §1
# [4] = biological target: Fuc(a1-2)Gal(b1-4)GlcNAc(b1-3)[Fuc(a1-3)[Gal(b1-4)]GlcNAc(b1-6)]Gal(b1-4)Glc
# Method in brief: as §1
# [5] = biological target: Fuc(a1-2)Gal(b1-4)[Fuc(a1-3)]GlcNAc(b1-2)[Fuc(a1-2)Gal(b1-4)[Fuc(a1-3)]GlcNAc(b1-4)]Man(a1-3)[Fuc(a1-2)Gal(b1-4)[Fuc(a1-3)]GlcNAc(b1-2)Man(a1-6)]Man(b1-4)GlcNAc(b1-4)GlcNAc
# Method in brief: as §1
# [6] = biological target: Fuc(a1-2)Gal6S(b1-4)Glc
# Method in brief: as §1
# [7] = biological target: Fuc(a1-2)[Gal(a1-3)]Gal(b1-4)GlcNAc(b1-2)Man(a1-3)[Fuc(a1-2)[Gal(a1-3)]Gal(b1-4)GlcNAc(b1-2)Man(a1-6)]Man(b1-4)GlcNAc(b1-4)GlcNAc
# Method in brief: as §1
# [8] = biological target: Fuc(a1-2)[Gal(a1-3)]Gal(b1-4)GlcNAc(b1-6)GalNAc
# Method in brief: as §1
# [9] = biological target: Fuc(a1-3)[Gal(b1-4)]GlcNAc(b1-2)Man(a1-3)[Fuc(a1-3)[Gal(b1-4)]GlcNAc(b1-2)Man(a1-6)]Man(b1-4)GlcNAc(b1-4)[Fuc(a1-6)]GlcNAc
# Method in brief: as §1
# [10] = biological target: Fuc(a1-3)[Gal3S(b1-4)]Glc
# Method in brief: as §1
# [11] = biological target: Gal(a1-3)Gal(b1-3)GlcNAc(b1-2)Man(a1-3)[Gal(a1-3)Gal(b1-3)GlcNAc(b1-2)Man(a1-6)]Man(b1-4)GlcNAc(b1-4)GlcNAc
# Method in brief: as §1
# [12] = biological target: Gal(a1-3)Gal(b1-3)GlcNAc(b1-6)GalNAc
# Method in brief: as §1
# [13] = biological target: Gal(a1-3)Gal(b1-4)GlcNAc
# Method in brief: as §1
# [14] = biological target: Gal(b1-3)GlcNAc(b1-2)Man(a1-3)[Gal(b1-3)GlcNAc(b1-2)Man(a1-6)]Man(b1-4)GlcNAc(b1-4)GlcNAc
# Method in brief: as §1
# [15] = biological target: Gal(b1-3)GlcNAc(b1-3)Gal(b1-4)GlcNAc(b1-3)Gal(b1-4)GlcNAc(b1-2)[Gal(b1-3)GlcNAc(b1-3)Gal(b1-4)GlcNAc(b1-3)Gal(b1-4)GlcNAc(b1-6)]Man(a1-6)[Gal(b1-3)GlcNAc(b1-3)Gal(b1-4)GlcNAc(b1-3)Gal(b1-4)GlcNAc(b1-2)Man(a1-3)]Man(b1-4)GlcNAc(b1-4)[Fuc(a1-6)]GlcNAc
# Method in brief: as §1
# [16] = biological target: Gal(b1-3)[Fuc(a1-4)]GlcNAc(b1-6)GalNAc
# Method in brief: as §1
# [17] = biological target: Gal(b1-4)GlcNAc(b1-2)Man(a1-3)Man(b1-4)GlcNAc(b1-4)GlcNAc
# Method in brief: as §1
# [18] = biological target: Gal(b1-4)GlcNAc(b1-2)Man(a1-6)[Man(a1-3)]Man(b1-4)GlcNAc(b1-4)GlcNAc
# Method in brief: as §1
# [19] = biological target: Gal(b1-4)GlcNAc(b1-2)[Gal(b1-4)GlcNAc(b1-4)]Man(a1-3)[GlcNAc(b1-4)][Gal(b1-4)GlcNAc(b1-2)Man(a1-6)]Man(b1-4)GlcNAc(b1-4)GlcNAc
# Method in brief: as §1
# [20] = biological target: Gal(b1-4)GlcNAc(b1-2)[Gal(b1-4)GlcNAc(b1-6)]Man(a1-6)[Gal(b1-4)GlcNAc(b1-2)Man(a1-3)]Man(b1-4)GlcNAc(b1-4)GlcNAc
# Method in brief: as §1
# [21] = biological target: Gal(b1-4)GlcNAc(b1-3)Gal(b1-4)GlcNAc(b1-3)Gal(b1-4)GlcNAc
# Method in brief: as §1
# [22] = biological target: Gal(b1-4)GlcNAc(b1-3)Gal(b1-4)GlcNAc(b1-3)Gal(b1-4)GlcNAc(b1-3)Gal(b1-4)GlcNAc(b1-2)Man(a1-3)[Gal(b1-4)GlcNAc(b1-3)Gal(b1-4)GlcNAc(b1-3)Gal(b1-4)GlcNAc(b1-3)Gal(b1-4)GlcNAc(b1-2)Man(a1-6)]Man(b1-4)GlcNAc(b1-4)[Fuc(a1-6)]GlcNAc
# Method in brief: as §1
# [23] = biological target: Gal(b1-4)GlcNAc(b1-3)Gal(b1-4)GlcNAc(b1-3)Gal(b1-4)GlcNAc(b1-3)Gal(b1-4)GlcNAc(b1-3)Gal(b1-4)GlcNAc(b1-2)Man(a1-3)[Gal(b1-4)GlcNAc(b1-3)Gal(b1-4)GlcNAc(b1-3)Gal(b1-4)GlcNAc(b1-3)Gal(b1-4)GlcNAc(b1-3)Gal(b1-4)GlcNAc(b1-2)Man(a1-6)]Man(b1-4)GlcNAc(b1-4)GlcNAc
# Method in brief: as §1
# [24] = biological target: Gal(b1-4)GlcNAc(b1-6)[Gal(b1-4)GlcNAc(b1-3)]GalNAc
# Method in brief: as §1
# [25] = biological target: Gal3S(b1-4)[Fuc(a1-3)]GlcNAc6S
# Method in brief: as §1
# [26] = biological target: GalNAc3S(b1-4)GlcNAc3S
# Method in brief: as §1
# [27] = biological target: GalNAc4S6S(b1-4)GlcNAc
# Method in brief: as §1
# [28] = biological target: Glc(a1-4)Glc
# Method in brief: as §1
# [29] = biological target: GlcA(b1-3)Gal
# Method in brief: as §1
# [30] = biological target: GlcNAc(a1-4)Gal(b1-4)GlcNAc(b1-3)Gal(b1-4)Glc
# Method in brief: as §1
binder,measurement,setting,value
B1,glycan array binding signal (z-score),[1],-0.536
same,glycan array binding signal (z-score),[2],2.61
same,glycan array binding signal (z-score),[3],-0.522
same,glycan array binding signal (z-score),[4],2.69
same,glycan array binding signal (z-score),[5],-0.328
same,glycan array binding signal (z-score),[6],-0.34
same,glycan array binding signal (z-score),[7],2.02
same,glycan array binding signal (z-score),[8],0.328
same,glycan array binding signal (z-score),[9],0.275
same,glycan array binding signal (z-score),[10],-1.19
same,glycan array binding signal (z-score),[11],2.35
same,glycan array binding signal (z-score),[12],-0.445
same,glycan array binding signal (z-score),[13],0.285
same,glycan array binding signal (z-score),[14],1.74
same,glycan array binding signal (z-score),[15],1.49
same,glycan array binding signal (z-score),[16],2.34
same,glycan array binding signal (z-score),[17],0.019
same,glycan array binding signal (z-score),[18],2.68
same,glycan array binding signal (z-score),[19],-1.25
same,glycan array binding signal (z-score),[20],-0.553
same,glycan array binding signal (z-score),[21],-0.79
same,glycan array binding signal (z-score),[22],3.44
same,glycan array binding signal (z-score),[23],4.07
same,glycan array binding signal (z-score),[24],0.403
same,glycan array binding signal (z-score),[25],0.382
same,glycan array binding signal (z-score),[26],3.3
same,glycan array binding signal (z-score),[27],6.71
same,glycan array binding signal (z-score),[28],-0.592
same,glycan array binding signal (z-score),[29],0.317
same,glycan array binding signal (z-score),[30],2.7
